This is an account of results in PubChem BioAssay AID651784 (National Center for Advancing Translational Sciences (NCATS), 2012).

Results filed as inconclusive are left out. Calls of active or inactive are those of the source. Calls follow the shape of the dose curve; as a rule, active = well fitted inhibition curve with a large enough effect; inconclusive = small, poorly fitted or top-dose-only effect; inactive = no such curve, though single readings can be large or run the other way.
Potency is read from the fitted curve at half-maximal effect.

This assay in a line: Acumen qHTS Assay for Inhibitors of the mTORC1 Signaling Pathway in MEF (Tsc2-/-, p53-/-) Cells: Hit Validation.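 Also: phospho-rpS6 Ser235/236 immunofluorescence normalized to propidium iodide cell count; nearly all actives have a fitted effect of over 65% in size.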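 As to activity change, negative = inhibition: cells exposed to compound for 24 hours; plate controls were DMSO for no effect and 7.5 nM rapamycin control for full effect.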 The following applies: Acumen imaging; activity change, negative = inhibition: at 37.3 µM (top of the series). In general terms: In qHTS, concentration-response curves come from the screen itself.
For `CCOc1ccc(NC(=O)CSc2oc(-c3ccccc3)nc2S(=O)(=O)c2ccc(Cl)cc2)cc1`, the activity change, negative = inhibition was -112%.

Regarding `O=C(Nc1cccc(C(F)(F)F)c1)c1cnn(-c2cccc(F)c2)c1C1CCNCC1`, the activity change, negative = inhibition is -13.8%.

As for `CCOC(=O)c1c(NC(=O)c2ccc(S(=O)(=O)N(CCOC)CCOC)cc2)sc2c1CC(C)(C)NC2(C)C`, the Potency was 8.26 µM (active).

In the case of `COc1ccc(OC)c(C(=O)CC2(O)C(=O)N(Cc3ccccc3C)c3ccccc32)c1` (configuration not stated), the Potency was 2.61 µM (active).

For `COc1ccc(Cl)cc1S(=O)(=O)NCc1ccc2c(c1)CCN2C(=O)c1cccc(C)c1`, the activity change, negative = inhibition is -22.6%.

`CCCCS(=O)(=O)c1oc(-c2ccc(F)cc2)nc1S(=O)(=O)c1ccc(C)cc1`: the Potency is 4.65 µM (active).

Turning to `CCc1cnc2c(c1SCC(=O)NCc1ccc(F)cc1)c(=O)n(C)c(=O)n2C`, the activity change, negative = inhibition stood at 5.42%.

As for `Cc1nnc(C(=O)NC(C)(C)c2nc(C(=O)NCc3ccc(F)cc3)c(O)c(=O)n2C)o1`, the activity change, negative = inhibition was -4.28%.

For `COc1ccc(OCC(=O)Nc2ccc3nn(-c4ccc(OC)cc4)nc3c2)cc1`, the activity change, negative = inhibition was 11.1%.

On to `CCN(CCCNC(=O)c1cc2c(=O)[nH]c3ccc(C)cc3c2s1)Cc1ccccc1`, for which the activity change, negative = inhibition is -139%.

Take `COc1ccc(S(=O)(=O)N(CCc2ccccc2)CC(=O)Nc2cccc(OC)c2)cc1`: the activity change, negative = inhibition is -19.2%.

Consider `COc1ccc(Nc2cc(C)nc(-n3nc(C)cc3C)n2)cc1Cl`, for which the Potency was 0.147 µM (active).

For the molecule `COc1ccc(-c2nc(CCNC(=O)c3c(F)cccc3Cl)cs2)cc1`, the activity change, negative = inhibition was -0.104%.

On to `Cc1ccc(NC(=O)CCNS(=O)(=O)c2cccc3nonc23)cc1Cl`, for which the activity change, negative = inhibition was determined as 5.73%.

In the case of `Cc1ccc(CN2C(=O)C(O)(CC(=O)c3ccc(C)cc3)c3ccccc32)cc1` (configuration not stated), the Potency was 4.65 µM (active).

Consider `COc1ccc(CNC(=O)Cn2c(SCC(=O)Nc3ccc(C)c(C)c3)nc3ccccc32)cc1`, for which the activity change, negative = inhibition was -79.6%.

Turning to `Cc1ccccc1S(=O)Cc1ccc(C(=O)N2CCN(c3cccc(C)c3C)CC2)o1` (configuration not stated), the Potency was 6.56 µM (active).

`CCOC(=O)C1CCN(C(=O)CSc2c3c(nc4ccc(Cl)cc24)CCCC3)CC1`: the activity change, negative = inhibition was -5.08%.

As to `O=C(Cn1c(=O)c2cccn2c2ccccc21)NCc1ccccc1F`, the activity change, negative = inhibition is 18.1%.

With `CC1CCN(S(=O)(=O)c2ccc(C(=O)Nc3sc4c(c3C(N)=O)CC(C)(C)NC4(C)C)cc2)CC1`, the activity change, negative = inhibition was -107%.

Regarding `CCCCN(CCCNC(=O)c1cc(Nc2cccc(SC)c2)nc2ccccc12)Cc1ccccc1`, the activity change, negative = inhibition is -95.1%.

Regarding `CCCS(=O)(=O)c1ncc(Cl)c(C(=O)Nc2c(C(=O)Nc3ccccc3)oc3ccccc23)n1`, the Potency is 0.585 µM (active).

Take `Cc1ccc(C(=O)CC2(O)C(=O)N(Cc3ccccc3F)c3ccccc32)cc1` (configuration not stated): the activity change, negative = inhibition is -11.8%.

For `COc1ccccc1NC(=O)CSc1ccc(-c2ccccn2)nn1`, the Potency was 11.7 µM (active).

`CCCCS(=O)(=O)c1oc(-c2cccs2)nc1S(=O)(=O)c1ccccc1`: the Potency was 2.07 µM (active).

For the molecule `COc1ccc(NC(=O)CSc2nc3ccccc3n2Cc2cccc(OC)c2)cc1`, the activity change, negative = inhibition was -5.71%.

Consider `COc1ccc(CCNC(=O)CCCn2nc(C)c3sc4ccccc4c3c2=O)cc1OC`, for which the activity change, negative = inhibition is -12%.

As to `COc1ccc(NC(=O)CSc2nc3ccccc3nc2N2CCC(C)CC2)cc1`, the activity change, negative = inhibition was 6.7%.

As to `CCCCOc1cccc(C(=O)N2CCN(CCc3ccncc3)CC2)c1`, the activity change, negative = inhibition amounted to 0.726%.

Consider `COc1cccc(-c2nc(SCC(=O)NCC3CCCO3)c(-c3ccc(F)cc3)[nH]2)c1` (configuration not stated), for which the activity change, negative = inhibition is -3.33%.

Take `Cc1ccc(CS(=O)(=O)c2ncc(Cl)c(C(=O)Nc3nnc(C(C)C)s3)n2)cc1`: the Potency is 5.85 µM (active).

For the molecule `CCCC(=O)OC1=CN(Cc2ccccc2)S(=O)(=O)c2ccccc21`, the activity change, negative = inhibition was -27.1%.

For `Cc1ccc(NC(=O)CSc2nc(=O)cc(N)n2CCc2ccccc2)cc1`, the activity change, negative = inhibition was -30%.

As for `Cc1ccc(NC(=O)c2nc(S(=O)(=O)Cc3cccc(C)c3)ncc2Cl)cc1`, the activity change, negative = inhibition was -108%.

Turning to `Cc1nc2nncn2c(NCc2ccc(Cl)cc2)c1C`, the Potency is 4.14 µM (active).

Consider `CC(C)(C)C1CCc2c(sc(NC(=O)C3c4ccccc4Oc4ccccc43)c2C(N)=O)C1` (configuration not stated), for which the activity change, negative = inhibition was -15.3%.

Take `Cc1cc(C)cc(OCC(=O)Nc2cccc(-c3nc4ccccc4[nH]3)c2)c1`: the activity change, negative = inhibition was -6.64%.
